The record followed here is the supplement of paper PMC3334620.

The full ranking holds about 33,000 sequences; the median of “E-score (-0.5 to 0.5)” is about -0.035, and the highest 2% start at about 0.34. What follows is part of a selection rich in the highest values, with near analogues and random picks from the rest.

This assay addresses T1, Mot3 (UniProt P54785).
T1 sequence: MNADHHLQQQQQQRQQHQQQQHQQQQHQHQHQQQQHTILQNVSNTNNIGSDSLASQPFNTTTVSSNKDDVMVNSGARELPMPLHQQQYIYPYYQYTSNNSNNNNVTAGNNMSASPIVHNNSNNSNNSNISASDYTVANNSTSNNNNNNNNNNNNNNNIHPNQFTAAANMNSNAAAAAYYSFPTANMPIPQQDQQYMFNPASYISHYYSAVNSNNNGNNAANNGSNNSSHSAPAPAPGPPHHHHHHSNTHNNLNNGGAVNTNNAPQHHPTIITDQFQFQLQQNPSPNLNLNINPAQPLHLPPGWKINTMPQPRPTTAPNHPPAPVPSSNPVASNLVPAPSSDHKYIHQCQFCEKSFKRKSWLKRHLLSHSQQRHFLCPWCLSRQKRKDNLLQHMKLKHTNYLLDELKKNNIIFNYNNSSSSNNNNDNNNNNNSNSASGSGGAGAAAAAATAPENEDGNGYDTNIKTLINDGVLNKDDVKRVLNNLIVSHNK
Briefly: PBM E-score (8-mer binding enrichment) (E-score (-0.5 to 0.5)); higher = stronger / more preferred TF binding. The settings on record: protein concentration: 200 nM; construct: GST-full length. A digest of the protocol: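 For each ungapped eight-base word taken together with its reverse complement, the Universal PBM Analysis Suite assigned an E-score. Binding data came from GST-tagged yeast transcription factors, applied at about 100-200 nM, on universal all-10-mer Agilent arrays made double-stranded by primer extension. Fluorescent anti-GST marked bound protein, and scans were normalised with masliner.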
As for GCCATGTA, the “PBM E-score” value came out at 0.383.

Turning to ATGAACTC, the “PBM E-score” value stood at -0.14.

With TTAGGCAA, the “PBM E-score” value was 0.481.

As for CCATGATC, the “PBM E-score” value is -0.251.

For CCCGTGTC, the “PBM E-score” value is 0.082.

With CCGTGTCG, the “PBM E-score” value stood at 0.126.

Turning to ACGTAGGA, the “PBM E-score” value was determined as 0.184.

Regarding ACACGTTG, the “PBM E-score” value turned out to be 0.305.

For AAGTACAT, the “PBM E-score” value was 0.265.

AAGCACAT: the “PBM E-score” value was 0.0905.

In the case of CAGAAAAG, the “PBM E-score” value is -0.0566.

For the sequence GGCAGGAA, the “PBM E-score” value amounted to 0.419.

Consider CGCAGGTA, for which the “PBM E-score” value is 0.35.

Take CGGTGTAC: the “PBM E-score” value was 0.0428.

Take AGAGCTAT: the “PBM E-score” value was 0.00577.

For GTGTAATA, the “PBM E-score” value came to 0.375.

For AATTAAAT, the “PBM E-score” value was 0.124.

As to GGTGTAAC, the “PBM E-score” value was 0.164.

For the sequence AAGGAAGA, the “PBM E-score” value was -0.0092.

With CTTACGTA, the “PBM E-score” value was 0.211.

As to CCTGCCTA, the “PBM E-score” value came to 0.244.

As to AGCTAACC, the “PBM E-score” value is -0.152.

Take GCGTAAAA: the “PBM E-score” value is 0.314.

With ACACGCGA, the “PBM E-score” value was 0.292.

As to TTAGGAAA, the “PBM E-score” value came out at 0.351.

As for AGAAAGAG, the “PBM E-score” value is -0.195.

Regarding AAGGAACG, the “PBM E-score” value was 0.465.

On to AATAGGTA, for which the “PBM E-score” value came to 0.38.

As for ATTAGGCA, the “PBM E-score” value was 0.472.

As for CCGCAAGG, the “PBM E-score” value was -0.128.

With GGTATGTA, the “PBM E-score” value stood at 0.343.

Regarding ACCTCTCC, the “PBM E-score” value came to -0.144.

With ATGTTTAA, the “PBM E-score” value was 0.285.

With CACAGACC, the “PBM E-score” value stood at 0.0761.

In the case of GATGTCAA, the “PBM E-score” value is 0.144.

In the case of GACAGGGA, the “PBM E-score” value is -0.089.

Take CTTTCCTA: the “PBM E-score” value came to 0.399.

In the case of ACTTAAGG, the “PBM E-score” value is 0.157.

In the case of TATAGGCA, the “PBM E-score” value stood at 0.482.

As for CTAGGAAA, the “PBM E-score” value was 0.246.

Consider GCATGACA, for which the “PBM E-score” value was found to be 0.116.

For CTTACCTA, the “PBM E-score” value was 0.175.

With AATGTAAA, the “PBM E-score” value was found to be 0.374.

For the sequence AGTACATC, the “PBM E-score” value came to 0.166.

On to CAAGCAGC, for which the “PBM E-score” value was -0.0458.

For ACCGTACG, the “PBM E-score” value worked out at -0.116.

As to AAGCTAGT, the “PBM E-score” value worked out at -0.004.

TCGATAGA: the “PBM E-score” value came to -0.0212.

Turning to GGCGTGTA, the “PBM E-score” value was 0.383.

For GACATCGC, the “PBM E-score” value was 0.0096.

As for AATGTGTA, the “PBM E-score” value is 0.289.

As to GGCGTGAA, the “PBM E-score” value was -0.0959.

For the sequence GACCTACA, the “PBM E-score” value is 0.045.

GCCGTGTA: the “PBM E-score” value worked out at 0.349.

For CCCTACAC, the “PBM E-score” value was 0.187.

Take ACTGGGCG: the “PBM E-score” value is -0.198.

Regarding GTCTCATA, the “PBM E-score” value came out at -0.0702.

Take AACTGGTG: the “PBM E-score” value turned out to be -0.193.

For the sequence AAATACAG, the “PBM E-score” value was 0.212.

As to AATAACAG, the “PBM E-score” value amounted to 0.254.

For CTATTACA, the “PBM E-score” value is 0.378.

In the case of ACCGAGAC, the “PBM E-score” value is 0.0166.

ACGTGTAG: the “PBM E-score” value came out at 0.389.

As for AGAAGGAC, the “PBM E-score” value is -0.198.

ACAGGAGA: the “PBM E-score” value was -0.0281.

Consider CATACACA, for which the “PBM E-score” value turned out to be 0.219.

On to TTACCTAA, for which the “PBM E-score” value came out at 0.285.

For AGGCATGG, the “PBM E-score” value is 0.229.

For the sequence CCTATTAC, the “PBM E-score” value worked out at 0.344.

With TACGCGAA, the “PBM E-score” value was found to be 0.221.

Regarding ACCCGACA, the “PBM E-score” value was -0.0489.

In the case of TACACGCA, the “PBM E-score” value was 0.346.

For the sequence AATAGGCT, the “PBM E-score” value is 0.161.

In the case of GTTGTAAA, the “PBM E-score” value was determined as 0.31.

For ATTACAGA, the “PBM E-score” value came out at 0.24.

As to GTGTACAA, the “PBM E-score” value was 0.325.

For the sequence ACTTTACA, the “PBM E-score” value was 0.313.

In the case of GCTGCAAC, the “PBM E-score” value is -0.242.

Consider GTTAGCCA, for which the “PBM E-score” value is -0.136.

Regarding ATAGGCGC, the “PBM E-score” value came to 0.249.

GGGTACAA: the “PBM E-score” value was -0.012.

As for CCTTCAAG, the “PBM E-score” value worked out at 0.351.

For AATAGGTC, the “PBM E-score” value was 0.0378.

Regarding ACTGGTGG, the “PBM E-score” value stood at -0.246.

With TCGGTCCA, the “PBM E-score” value was -0.0654.

For the sequence TATCGGCA, the “PBM E-score” value came out at -0.0281.

As for CCCTGCGA, the “PBM E-score” value came out at -0.212.

For the sequence GAGATTGA, the “PBM E-score” value is -0.0729.

In the case of CGTACCAC, the “PBM E-score” value was found to be -0.0328.

For the sequence GTGCGTAA, the “PBM E-score” value amounted to 0.356.

On to CGCGTGCA, for which the “PBM E-score” value is 0.0183.

As for CATGTCGC, the “PBM E-score” value stood at 0.175.

As to ATCGTGTG, the “PBM E-score” value is 0.204.

Turning to TAACACAA, the “PBM E-score” value is 0.332.
